High-throughput results (PubChem BioAssay)
Shown are actives, neighbours in structure and some others; about 2.3% of the full set was active somewhere.
iPSC survival up = increases survival of single human iPS cells; hiPSC single-cell survival, ATPlite luminescence; 100% = ROCK inhibitor wells, 0% = DMSO; survival enhancement, % at 20 µM; 0.044% of 360,000 active; AID 602274; in the data active = survival enhancement above about 18%;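 also: cells exposed to compounds for 16 hours before the ATP read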
TWEAK Fn14 block = TWEAK-Fn14 signaling inhibition | inhibition, % at 10 µM | 2% of 360,000 active | TWEAK-stimulated Fn14 reporter cells, luciferase luminescence, 8 h; in the data active = inhibition above about 50%
HIF-2a inh = inhibitors of HIF-2a; 0.72% of 360,000 active; 786-0 RCC cells HIF-2a reporter, luciferase luminescence, overnight; AID 624352; inhibition, % at 18.8 µM;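 active = inhibition of the luminescence signal of 40% or more relative to plate controls, in a single-dose primary screen at 18.75 µM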
KKLEB tox = reduces viability of KKLEB cystic fibrosis airway cells; KKLEB CF airway cells viability, ATPlite luminescence, overnight; hits give low values; cells stimulated with P. aeruginosa culture filtrate; activity change (cytotoxicity), % at 5 µM; 0.36% of 360,000 active; AID 602141;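 active = corrected activity change at or below -50% at 5 µM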
CF NFkB block = cystic fibrosis NF-kB activation inhibition. KKLEB NF-kB-GFP reporter, PAF-induced, GFP fluorescence overnight. inhibition, % at 5 µM. 0.86% of 360,000 active;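 active = at least 50% inhibition at 5 µM, scaled per plate between neutral and stimulator controls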;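 also: PAF is a Pseudomonas aeruginosa culture filtrate used as stimulus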
LGR2 inh = blocks bursicon-induced cAMP signaling via Drosophila LGR2; AID 720647; inhibition, % at 9.99 µM; HEK293 LGR2, CRE-luciferase, bursicon-stimulated, 4 h; 0.35% of 380,000 active;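 active = drop in luminescence signal, shown as inhibition above about 50% in the replicate tests, limit read from the data, passing the limit was not always enough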;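 also: agonist challenge used bursicon conditioned medium at about half maximal strength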
Mdm2-MdmX confirm = confirmation of inhibitors of human Mdm2/MdmX interaction, set 2; shares compounds with HIF-2a inh; SaOS-2 split-luciferase Mdm2/MdmX complementation, luminescence; inhibition, % at 8 µM; 99% of 740 active;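 active = mean inhibition of the luminescence signal across two replicates at or above 26 percent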
Target sequence (O15151 whole entry, looked up): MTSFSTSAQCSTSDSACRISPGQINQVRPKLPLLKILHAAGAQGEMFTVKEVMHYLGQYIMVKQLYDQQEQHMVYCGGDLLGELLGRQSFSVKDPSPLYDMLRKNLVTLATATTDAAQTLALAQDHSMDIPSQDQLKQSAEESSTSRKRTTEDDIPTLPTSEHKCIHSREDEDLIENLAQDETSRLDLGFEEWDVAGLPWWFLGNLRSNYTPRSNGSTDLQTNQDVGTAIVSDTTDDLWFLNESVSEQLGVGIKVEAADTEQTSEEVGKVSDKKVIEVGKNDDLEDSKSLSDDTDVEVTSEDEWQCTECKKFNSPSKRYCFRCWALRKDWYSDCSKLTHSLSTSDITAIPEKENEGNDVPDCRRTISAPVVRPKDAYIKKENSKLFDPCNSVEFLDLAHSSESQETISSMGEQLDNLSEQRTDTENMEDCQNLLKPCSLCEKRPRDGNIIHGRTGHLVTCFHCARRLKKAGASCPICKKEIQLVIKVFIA
Target sequence (Q00987 whole entry, looked up): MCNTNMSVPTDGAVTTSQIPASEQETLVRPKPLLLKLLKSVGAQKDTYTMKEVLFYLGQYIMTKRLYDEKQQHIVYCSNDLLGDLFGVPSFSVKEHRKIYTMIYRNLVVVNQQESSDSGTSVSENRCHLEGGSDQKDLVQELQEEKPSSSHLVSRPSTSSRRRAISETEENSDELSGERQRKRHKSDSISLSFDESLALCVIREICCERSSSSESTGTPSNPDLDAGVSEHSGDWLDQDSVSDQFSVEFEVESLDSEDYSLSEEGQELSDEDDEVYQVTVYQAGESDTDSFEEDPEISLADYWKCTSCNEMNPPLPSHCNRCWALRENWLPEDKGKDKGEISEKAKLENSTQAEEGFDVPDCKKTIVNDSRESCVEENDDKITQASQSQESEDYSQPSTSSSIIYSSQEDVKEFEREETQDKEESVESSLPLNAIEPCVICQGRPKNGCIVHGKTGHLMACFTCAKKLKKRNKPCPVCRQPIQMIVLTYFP
HIF-2a conf = HIF-2a inhibition, single concentration confirmation; shares compounds with HIF-2a inh; 56% of 1,800 active; inhibition, % at 18.8 µM; 786-0 RCC cells, HIF-2a luciferase reporter luminescence, overnight;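 active = mean inhibition across four replicates of at least 40 percent at the single tested concentration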
HIF-1a counter = HIF-1a inhibition counter-screen for HIF-2a hits; shares compounds with HIF-2a inh; MiaPaCa-2 HIF-1a luciferase reporter, desferoxamine, overnight; AID 651589; inhibition, % at 18.8 µM; 72% of 1,800 active;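 active = mean inhibition of the reporter signal across four replicates at the single tested dose of 50% or more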
A number is an active result.

`Cc1cccc(-n2ncc3c(N(C)C4CCCCC4)ncnc32)c1` gave iPSC survival up inactive, TWEAK Fn14 block 102, HIF-2a inh 66, KKLEB tox -54, CF NFkB block inactive, LGR2 inh 88, HIF-2a conf 81 and HIF-1a counter 101.
C[C@H](CO)N1C[C@H](C)[C@@H](CN(C)S(=O)(=O)c2ccc(C(F)(F)F)cc2)OCc2ccccc2-c2c(n(C)c3ccccc23)C1=O was read as LGR2 inh inactive.
For COc1ccc(N2CCN(C(=O)c3ccc(OCc4c(C)noc4C)c(OC)c3)CC2)cc1 the results were iPSC survival up inactive, TWEAK Fn14 block inactive, HIF-2a inh inactive, KKLEB tox inactive and CF NFkB block inactive.
For CCN(c1ccccc1)S(=O)(=O)c1ccc(NC(=O)c2nc(S(C)(=O)=O)ncc2Cl)cc1 the results were iPSC survival up inactive, TWEAK Fn14 block 88.2, HIF-2a inh 92.0, KKLEB tox -101.1, CF NFkB block 102.5 and Mdm2-MdmX confirm 102.5.
Screening O=C(C[C@H]1CC[C@@H](NC(=O)c2ccc(F)cc2)[C@H](CO)O1)NCc1ccncn1 returned LGR2 inh inactive.
`N#Cc1ccc(-c2ccc3c(c2)[C@H]2[C@H](CCN2S(=O)(=O)c2ccccc2F)[C@H](CO)N3)cc1` gave LGR2 inh inactive.
For N#Cc1ccsc1NC(=O)COC(=O)CCCSc1nc2ccccc2s1 the results were iPSC survival up inactive, TWEAK Fn14 block inactive, HIF-2a inh 63.9, KKLEB tox inactive, CF NFkB block inactive, HIF-2a conf 69.2 and HIF-1a counter 52.7.
For CC(OC(=O)CCCSc1nc2ccccc2s1)C(=O)NC(N)=O (stereo not drawn) the results were iPSC survival up inactive, TWEAK Fn14 block inactive, HIF-2a inh 49.6, KKLEB tox inactive, CF NFkB block inactive, LGR2 inh inactive, HIF-2a conf 84.5 and HIF-1a counter 62.6.
Screening Cc1ccc2nc(-c3ccc4c(c3)OCCO4)cn2c1 returned iPSC survival up inactive, TWEAK Fn14 block 101.2, HIF-2a inh 80.1, KKLEB tox -85.2, CF NFkB block inactive, LGR2 inh 91.3 and Mdm2-MdmX confirm 93.5.
O=C(Nc1nc2c(s1)CCCC2)c1ccc(N2C(=O)CCC2=O)cc1 was read as iPSC survival up inactive, TWEAK Fn14 block inactive, HIF-2a inh inactive, KKLEB tox inactive, CF NFkB block inactive and LGR2 inh inactive.
CN1CCc2c(sc(NC(=O)c3ccc([N+](=O)[O-])o3)c2C(N)=O)C1 was read as iPSC survival up inactive, TWEAK Fn14 block 51.9, HIF-2a inh 54.9, KKLEB tox inactive, CF NFkB block 81.7, LGR2 inh inactive, Mdm2-MdmX confirm 101.5, HIF-2a conf 55.0 and HIF-1a counter 104.1.
For Cc1ccc(-c2cc(C(=O)NCCCN3CCOCC3)no2)cc1 the results were iPSC survival up inactive, TWEAK Fn14 block 75, HIF-2a inh 84, KKLEB tox inactive, CF NFkB block inactive, HIF-2a conf 82 and HIF-1a counter 71.
For COc1ccccc1-c1cc(C(F)(F)F)nc(S(=O)(=O)CCCC(=O)N2CCCCC2C)n1 (stereo not drawn) the results were iPSC survival up inactive, TWEAK Fn14 block 83, HIF-2a inh 91, KKLEB tox -75, CF NFkB block 92, HIF-2a conf 91 and HIF-1a counter 107.
COc1ccc(NC(=O)CSc2c3c(nc4ccccc24)CCCC3)c(OC)c1 was read as iPSC survival up inactive, TWEAK Fn14 block inactive, HIF-2a inh 47.0, KKLEB tox inactive, CF NFkB block inactive, LGR2 inh inactive, HIF-2a conf inactive and HIF-1a counter 91.4.
COc1ccc(C(C(=O)NC2CCCCC2)N(C(=O)CCl)c2ccc(C)cc2)cc1 (stereo not drawn) was read as iPSC survival up inactive, TWEAK Fn14 block 57, HIF-2a inh inactive, KKLEB tox -93, CF NFkB block 91 and Mdm2-MdmX confirm 102.
CCc1ccc(-c2cn3nc(C)c(C)nc3n2)cc1 was read as iPSC survival up inactive, TWEAK Fn14 block 59.6, HIF-2a inh 66.2, KKLEB tox inactive, CF NFkB block inactive, HIF-2a conf 90.6 and HIF-1a counter 84.2.
Screening COc1cccc(C(=O)/C=C/c2ccc(OCC#N)c(OC)c2)c1 returned iPSC survival up inactive, TWEAK Fn14 block 83.8, HIF-2a inh 84.8, KKLEB tox inactive, CF NFkB block inactive, LGR2 inh inactive, HIF-2a conf 41.6 and HIF-1a counter 105.3.
Screening O=C(NNC(=S)NC1CCCCC1)c1sc2ccccc2c1Cl returned iPSC survival up inactive, TWEAK Fn14 block inactive, HIF-2a inh inactive, KKLEB tox inactive, CF NFkB block inactive and LGR2 inh inactive.
C[C@H](CO)N1C[C@H](C)[C@@H](CN(C)C(=O)Nc2cccc3ccccc23)Oc2ccc(NC(=O)Cc3ccccc3)cc2C1=O was read as LGR2 inh inactive.
Nc1nc(N)c2c(ccc3c2ccn3Cc2cccc([N+](=O)[O-])c2)n1 was read as iPSC survival up inactive, TWEAK Fn14 block 79, HIF-2a inh 89, KKLEB tox inactive, CF NFkB block inactive, LGR2 inh inactive, HIF-2a conf inactive and HIF-1a counter 105.
Screening C[C@H]1CN([C@@H](C)CO)C(=O)c2cc(-c3ccccc3)cnc2O[C@@H]1CN(C)C(=O)Cc1ccccc1 returned LGR2 inh inactive.
For CC(C)c1ccc(NC(=O)CCNS(=O)(=O)c2cccc3nsnc23)cc1 the results were iPSC survival up inactive, TWEAK Fn14 block inactive, HIF-2a inh inactive, KKLEB tox inactive, CF NFkB block inactive and LGR2 inh inactive.
Screening CN(C)c1ccc(/C=C/c2cccc[n+]2[O-])cc1 returned iPSC survival up inactive, TWEAK Fn14 block inactive, HIF-2a inh inactive, KKLEB tox inactive and CF NFkB block inactive.
COc1ccc(NC(=O)N(C)C[C@@H]2Oc3ccc(NS(=O)(=O)c4ccc(Cl)cc4)cc3C(=O)N([C@@H](C)CO)C[C@H]2C)cc1 was read as LGR2 inh inactive.
